Z-score and composite z-score data for twelve compounds are collected here from PubChem BioAssay.

SMILES strings stand for the structures. Calls of active or inactive are those of the source. Unless noted, how the calls were made is not given here.

Assay [1] can be described thus: HepG2 liver cancer cell viability effects, profiling panel, resazurin fluorescence, 24 h, PK04 Diversity Set (AID 1172). Further: test concentration not given here. The note with it: higher = more signal. On the technique in general: The colour change of resazurin is a common sign of viable cells or microbes.
Assay [2] in a line: basal S. cerevisiae growth modulation, no modifier, primary screen, OD600, strain BY4716, 24 h, basal condition (AID 1173). The note with it: OD600, 24 h, higher = more signal, called active from +8 up or from −8 down.
Assay [3] can be described thus: MM1S myeloma cell viability, profiling panel, resazurin fluorescence, basal, 24 h, PK04 Diversity Set (AID 1174).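 Further: MM1S multiple myeloma cell line; test concentration not given here.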 The note with it: higher = more signal, called active from +8 up or from −8 down.
Assay [4] has as its target Dihydroorotate dehydrogenase (quinone), mitochondrial (Plasmodium falciparum (isolate 3D7)) (UniProt Q08210). In words: PfDHODH enzyme inhibitors, primary screen, biochemical, C-terminal His tag, absorbance 600 nm (AID 1175).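 Further: recombinant parasite enzyme with a five histidine tag at its C terminus; test concentration not given here.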 The note with it: DCIP absorbance 600 nm, higher = more signal, called active from +8 up or from −8 down.
Assay [5] in a line: P. aeruginosa biofilm formation inhibitors, primary screen, strain PAO1, LB-PBS medium, absorbance 600 nm (AID 1176). Further: test concentration not given here. The note with it: P. aeruginosa PAO1 growth/biofilm, A600, 12 h; higher = more signal.
The nature of assay [6]: S. cerevisiae RM11-1a growth modifiers, primary screen, strain RM11-1a, OD600, basal, 24 h (AID 1177).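 Further: cultures grown under basal conditions with no added stressor; test concentration not given here.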 The following applies: OD600, 24 h, higher = more signal, called active from +8 up or from −8 down.
Assay [7] is described as follows: E. coli acrAB mutant growth effects, primary screen, E. coli filamentation inducers, strain DRC39, OD650, 24 h (AID 1178).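 Further: growth measured as culture turbidity by optical density at 650 nm; test concentration not given here.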 The following applies: higher = more signal, called active from +8 up or from −8 down.
Assay [8] can be described thus: E. coli acrAB mutant growth effects, primary screen, E. coli filamentation inducers, strain DRC39, OD650, 48 h (AID 1179).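 Further: screen aims at cell division blockers that make cells filament.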 The following applies: E. coli DRC39 delta-acrAB growth, higher = more signal, called active from +8 up or from −8 down.
Assay [9] is described as follows: RPMI8226 myeloma cell viability, profiling panel, resazurin fluorescence, basal, 24 h, PK04 Diversity Set (AID 1180).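 Further: RPMI8826 multiple myeloma cell line at 5000 cells per well; test concentration not given here.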 The following applies: higher = more signal.
Assay [10] addresses E3 ubiquitin-protein ligase XIAP (Homo sapiens) (UniProt P98170). In words: XIAP binders, primary screen, biophysical, small-molecule microarray, fluorescence 635 nm (AID 1181).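 Further: score merges 667 nm emission and signal to noise over triplicate slides.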 The following applies: small-molecule microarray binding, higher = more signal.

Sequence of Dihydroorotate dehydrogenase (quinone), mitochondrial (Plasmodium falciparum (isolate 3D7)) (Q08210 whole entry, looked up): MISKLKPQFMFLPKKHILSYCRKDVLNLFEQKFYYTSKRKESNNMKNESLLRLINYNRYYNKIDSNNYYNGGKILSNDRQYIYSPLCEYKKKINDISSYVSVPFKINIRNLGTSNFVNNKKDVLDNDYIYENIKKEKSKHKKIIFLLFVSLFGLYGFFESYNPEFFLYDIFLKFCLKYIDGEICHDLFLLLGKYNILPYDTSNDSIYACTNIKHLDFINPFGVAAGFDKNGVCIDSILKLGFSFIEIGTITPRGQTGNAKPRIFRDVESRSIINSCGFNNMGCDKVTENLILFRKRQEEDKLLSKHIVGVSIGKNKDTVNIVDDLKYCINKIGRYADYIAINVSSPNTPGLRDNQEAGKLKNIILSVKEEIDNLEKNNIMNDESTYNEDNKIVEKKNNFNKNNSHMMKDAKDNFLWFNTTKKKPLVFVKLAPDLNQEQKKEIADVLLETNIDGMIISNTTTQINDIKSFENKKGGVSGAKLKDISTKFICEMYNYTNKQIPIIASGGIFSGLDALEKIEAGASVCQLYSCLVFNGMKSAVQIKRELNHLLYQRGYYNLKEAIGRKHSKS
Sequence of E3 ubiquitin-protein ligase XIAP (Homo sapiens) (P98170 whole entry, looked up): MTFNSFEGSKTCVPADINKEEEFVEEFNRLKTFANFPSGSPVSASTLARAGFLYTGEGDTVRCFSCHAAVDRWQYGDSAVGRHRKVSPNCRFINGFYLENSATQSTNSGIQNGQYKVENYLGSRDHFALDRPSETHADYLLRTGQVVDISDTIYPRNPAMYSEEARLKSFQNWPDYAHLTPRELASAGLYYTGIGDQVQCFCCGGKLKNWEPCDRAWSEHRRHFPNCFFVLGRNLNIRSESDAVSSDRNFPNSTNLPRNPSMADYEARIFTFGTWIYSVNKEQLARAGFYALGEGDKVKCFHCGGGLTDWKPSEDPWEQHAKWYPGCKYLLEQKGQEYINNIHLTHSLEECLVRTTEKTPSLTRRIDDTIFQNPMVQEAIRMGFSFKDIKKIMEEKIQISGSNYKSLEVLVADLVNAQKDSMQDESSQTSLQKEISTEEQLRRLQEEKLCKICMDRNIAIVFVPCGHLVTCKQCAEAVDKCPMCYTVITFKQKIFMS

As to `COCCCNC(=O)[C@@]1(CCS(=O)(=O)c2ccccc2)COC(c2ccc(OCCCO)cc2)=N1`, the z-score is -0.721 in assay [1]; -0.25 (inactive) in assay [2]; -0.849 (inactive) in [3]; 0.19 (inactive) in [5]; -0.19 (inactive) in [6]; 0.199 (inactive) in [7]. The results for the z-score in assay [8] and in assay [9] were 0.103 (inactive) and -0.508, respectively. The composite z-score is -0.565 (inactive) in assay [4] and 0.218 in assay [10].
For `C=C(CCCC)/C(=C/C[C@H](OC(=O)c1ccncc1)c1ccc(OCCO)cc1)c1cnc2ccccc2c1`, the z-score in assay [1] was 1.08; in assay [2], -1.28 (inactive); in assay [3] it was -0.0114 (inactive); in [5], 0.391 (inactive); in assay [6], 0.51 (inactive); in assay [7], 0.709 (inactive). In addition, the figures for the z-score in assay [8] and in assay [9] were 0.258 (inactive) and 1.04, respectively. Further, the figures for the composite z-score in assay [4] and in assay [10] were -2.89 (inactive) and -0.122, respectively.
Take `COC(=O)C(CC#Cc1ccc2c(c1)[C@]1(C(=O)N2)[C@H](c2ccccc2OCCO)N2[C@H](c3ccccc3)[C@H](c3ccccc3)OC(=O)[C@H]2[C@@H]1C(=O)N1CCc2cc(OC)c(OC)cc2C1)C(=O)OC`: the z-score in [1] is 0.0231; in assay [2], 1.07 (inactive); in assay [3], -1.07 (inactive); in assay [5], 2.83 (inactive); in assay [6], 1.79 (inactive); in [7], 0.021 (inactive). The z-score in [8] is 0.761 (inactive); in [9], -0.918. For the same compound, the composite z-score in assay [4] was -0.653 (inactive); in assay [10] it was 0.132.
As to `C=CCC(OC(C)=O)[C@@H]1[C@@H](N(Cc2cccc3ccccc23)C(=O)c2ccc(-c3ccccc3)cc2)c2cc(OCCCO)ccc2N1C(=O)Cc1ccc2ccccc2c1` (stereo not given in full), the z-score in assay [1] was 0.236; in [2], 0.716 (inactive); in [3], 0.331 (inactive); in assay [5], 0.444 (inactive); in assay [6] it was -0.368 (inactive); in assay [7] it was -0.416 (inactive). Besides, the figures for the z-score in [8] and in assay [9] were -0.236 (inactive) and 0.193, respectively. Moreover, the composite z-score is -0.0628 (inactive) in assay [4] and -0.179 in assay [10].
In the case of `CCOC(=O)C[C@H]1[C@H](OC(=O)c2ccccc2-c2ccccc2)[C@@H](NC(=O)c2ccc3ccccc3c2)c2cc(OCCCO)ccc2N1C(=O)Cc1ccc(OC)cc1`, the z-score is -0.397 in [1]; 0.118 (inactive) in [2]; -0.142 (inactive) in [3]; -0.283 (inactive) in assay [5]; -0.899 (inactive) in assay [6]; -0.516 (inactive) in assay [7]. In addition, the z-score is -0.404 (inactive) in [8] and -0.0439 in assay [9]. In addition, the composite z-score is -0.0597 (inactive) in [4] and 0.0711 in [10].
`C=C(COC)C(=O)CC[C@@H](OC(=O)c1ccccc1-c1ccccc1C(=O)O)c1ccc(OCCO)cc1`: the z-score in assay [1] is -0.425; in assay [2] it was -0.528 (inactive); in assay [3] it was -0.105 (inactive); in [5], 0.449 (inactive); in assay [6] it was -0.426 (inactive); in assay [7], -0.699 (inactive). Further, the values for the z-score in assay [8] and in assay [9] were -0.708 (inactive) and -0.492, respectively. Further, the composite z-score was -1.09 (inactive) in assay [4] and 0.165 in assay [10].
Consider `O=C1NC(=O)C2C1C=CC(C(O)c1ccc([N+](=O)[O-])cc1)N2Nc1ccccn1` (stereo not given), for which the z-score in assay [1] is -0.731; in [2] it was 0.579 (inactive); in [3], -0.76 (inactive); in assay [5], 0.586 (inactive); in assay [6], 0.485 (inactive); in [7] it was -0.16 (inactive). For the same compound, the figures for the z-score in assay [8] and in assay [9] were -0.372 (inactive) and -0.723, respectively. Besides, the values for the composite z-score in [4] and in assay [10] were 0.622 (inactive) and 0.103, respectively.
For `CO[C@H]1O[C@H](CO)[C@@H](OC(=O)Nc2ccccc2)[C@H](OC(=O)Nc2ccccc2)[C@H]1OC(=O)Nc1ccccc1`, the z-score was -1.08 in [1]; 0.0367 (inactive) in [2]; -2.78 (inactive) in assay [3]; -0.317 (inactive) in assay [5]; 1.84 (inactive) in [6]; 1.48 (inactive) in [7]. In addition, the z-score was 0.536 (inactive) in assay [8] and -1.95 in [9]. In addition, the composite z-score in assay [4] is 1.02 (inactive); in assay [10], -0.0125.
In the case of `[N-]=[N+]=Nc1ccccc1C[C@@]1(C(=O)NCC(O)CO)N=C(c2ccc(OCCCO)cc2)O[C@@H]1c1ccccc1` (stereo not given in full), the z-score in assay [1] was 0.559; in assay [2], -2.46 (inactive); in assay [3], 0.33 (inactive); in assay [5], -0.456 (inactive); in [6], 0.302 (inactive); in assay [7] it was 0.443 (inactive). Moreover, the z-score was -0.0622 (inactive) in [8] and 0.0762 in [9]. The composite z-score in assay [4] is 0.303 (inactive); in [10], 0.0049.
On to `COC(=O)C1(Cc2ccccc2)C=C2C(=C(C)C(=O)C2C)CN1` (stereo not given), for which the z-score in assay [1] is -0.896; in [2], 1.1 (inactive); in assay [3], -0.86 (inactive); in [5], 0.452 (inactive); in assay [6] it was -0.527 (inactive); in assay [7], 0.858 (inactive). The z-score in assay [8] was 1.2 (inactive); in assay [9], -0.625. For the same compound, the composite z-score in assay [4] is -1.98 (inactive); in assay [10], -0.168.
Regarding `C=C(CCCC)C(=O)CC[C@H](OC(=O)c1ccccc1-c1ccccc1C(=O)O)c1ccc(OCCO)cc1`, the z-score in assay [1] was 0.359; in [2], -1.6 (inactive); in [3] it was -0.429 (inactive); in assay [5] it was 0.203 (inactive); in assay [6], 0.152 (inactive); in assay [7] it was 0.373 (inactive). Further, the z-score was -0.636 (inactive) in assay [8] and 0.147 in assay [9]. Also, the composite z-score in [4] was -1.03 (inactive); in [10], 0.0652.
For `O=C1C2C=CC(C(O)c3c(F)cccc3Cl)N(Nc3ccc([N+](=O)[O-])cc3)C2C(=O)N1c1ccccc1` (stereo not given), the z-score in assay [1] is -0.0492; in assay [2] it was 0.615 (inactive); in [3] it was -0.396 (inactive); in assay [5], 0.685 (inactive); in [6], 0.378 (inactive); in [7], -0.333 (inactive). Further, the values for the z-score in assay [8] and in assay [9] were -0.194 (inactive) and 0.278, respectively. The results for the composite z-score in assay [4] and in [10] were 0.406 (inactive) and -0.357, respectively.
